KDM4E inh: qHTS Assay for Inhibitors of Human Jumonji Domain Containing 2E (JMJD2E); Potency, µM (highest dose often 57.1 µM), for inactives: at the highest dose activity change, negative = inhibition, most hits filed as inhibitors; actives 1.6% (n = 230,000); AID 2147, 2009; JMJD2E catalytic domain, FDH-coupled NADH fluorescence (FDH is formaldehyde dehydrogenase); Lysine-specific demethylase 4E (Homo sapiens), B2RXH2; active = well fitted inhibition curve with a large enough effect, not every such curve was filed as active; inconclusive = small, poorly fitted or top-dose-only effect, or another doubt; inactive = no such curve, though single readings can be large or run the other way;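 note: potency is the fitted concentration of half-maximal effect; 0% = wells with enzyme and -100% = buffer wells without enzyme; nearly all actives have a fitted effect of over 50% in size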
Eya2 phos inh: qHTS Assay for Inhibitors of the Phosphatase Activity of Eya2. recombinant Eya2, OMFP fluorescence dephosphorylation (OMFP is methylfluorescein phosphate). Potency, µM (titrated, usually from 76.9 µM), for the others: top-dose activity, negative = inhibition, actives largely listed as inhibitors. actives 0.006% (n = 330,000); note: potency is the fitted concentration of half-maximal effect
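Eya2 protein (added as 0.2 uM solution) was preincubated with compound for 10 min at ambient temperature in 50 mM HEPES pH 7.5, 50 mM NaCl, 5 uM MgCl2, 0.05% BSA, 1 mM DTT. OMFP (added at 50 uM) then reacted 10 min; fluorescence read at 485/525 nm.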
GALK inhibitor: qHTS Assay for Inhibitors of Human Galactokinase (GALK); P51570; Purified GALK, Kinase-Glo residual ATP luminescence; Potency, µM (doses to about 57.5 µM), for the others: top-dose activity change, negative = inhibition, most hits filed as inhibitors; actives 0.007% (n = 270,000); AID 1868, 2009; note: potency is the fitted concentration of half-maximal effect
Target sequence (P51570 whole entry, looked up): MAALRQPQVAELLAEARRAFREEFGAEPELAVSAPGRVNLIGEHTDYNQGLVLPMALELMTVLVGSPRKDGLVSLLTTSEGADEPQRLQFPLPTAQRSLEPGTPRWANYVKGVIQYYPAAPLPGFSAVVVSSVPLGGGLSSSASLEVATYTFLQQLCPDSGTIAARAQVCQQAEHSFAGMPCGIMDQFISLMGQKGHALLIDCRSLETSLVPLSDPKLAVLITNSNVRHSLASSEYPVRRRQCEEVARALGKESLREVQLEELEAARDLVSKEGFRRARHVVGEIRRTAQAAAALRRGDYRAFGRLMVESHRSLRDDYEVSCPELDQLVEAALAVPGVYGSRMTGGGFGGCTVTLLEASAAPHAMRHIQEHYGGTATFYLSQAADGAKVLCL
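The enzyme phosphorylates galactose (100 uM) using ATP (35 uM); inhibition is detected as higher residual ATP, quantified by bioluminescence after 1 h reaction at room temperature, pH 8.0.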
Anesthetic bind: qHTS Assay for Identification of Novel General Anesthetics. actives 0.074% (n = 350,000). apoferritin/1-aminoanthracene competitive binding, fluorescence. Ferritin light chain (Equus caballus), P02791. Potency, µM (top dose mostly 77.5 µM), for inactives: top-dose activity change, negative = displacement, most hits filed as inhibitors; note: potency is the fitted concentration of half-maximal effect; nearly all actives have a fitted effect of over 20% in size
Target sequence (P02791 2-175 limits assumed): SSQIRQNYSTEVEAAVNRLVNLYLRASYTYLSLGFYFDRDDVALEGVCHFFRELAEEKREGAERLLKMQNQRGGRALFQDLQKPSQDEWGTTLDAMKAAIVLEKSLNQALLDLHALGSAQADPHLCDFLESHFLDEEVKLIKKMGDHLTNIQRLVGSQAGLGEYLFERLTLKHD
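Horse-spleen apoferritin (10 uM) was mixed with 50% saturated 1-aminoanthracene in PBS, exposed to compounds for 10 min at room temperature, and read for fluorescence (ex 380 nm, em 535 nm). Competitive displacement was fitted with a four-parameter Hill equation.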
Six1-Eya2 blk: qHTS Assay for Inhibitors of the Six1/Eya2 Interaction; Homeobox protein SIX1 (Homo sapiens) + Protein phosphatase EYA2 (Homo sapiens), …; AlphaScreen GST-Six1/His-Eya2 binding, biochemical; active compounds read low; activity change, % (test concentration not listed); actives 0.56% (n = 360,000); in the data active = activity change below about -65%; inconclusive = mostly about -30% to -63%
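Homogeneous AlphaScreen proximity assay pairing GST-Six1 with His-tagged Eya2 (added as 5X mix: 250 nM and 500 nM) in 50 mM Tris pH 8.0, 300 mM NaCl, 1 mM TCEP. Glutathione donor and nickel acceptor beads; 1 h, 37 °C, dark.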
CtBP-E1A blk: qHTS Assay for Inhibitors of the CtBP/E1A Interaction; CtBP / adenovirus E1A interaction (AlphaScreen); AlphaScreen GST-E1A/His-CtBP binding, 1536-well; active compounds read low; activity change, % (concentration not given with the values); actives 0.49% (n = 340,000); in the data active = activity change below about -65%; inconclusive = mostly about -30% to -63%
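Protein mix (5X: 125 nM each GST-E1A, His-CtBP) was incubated with pinned compound 2 h at 37 deg C in dark, in 50 mM Tris pH 8.0 buffer with 300 mM NaCl. Glutathione donor and nickel acceptor beads followed; AlphaScreen signal read after 1 h.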
Starred values were filed as active, the others as inactive; ? = inconclusive; nt = no result shown; ! = not confirmed by another sample; [ ] = remark or other dose. Shown is part of a subset that was picked to be rich in hits. Unless noted, calls come from the whole dose curve; as a rule, active = well fitted curve in the direction sought with a large enough effect; inconclusive = small, poorly fitted or top-dose-only effect, or another doubt; inactive = no such curve, though single readings can be large; an effect the other way counts as inactive or inconclusive. Unless noted, % is set by controls: 0 for no effect and ±100 for the full control effect.

SMILES	KDM4E inh	Eya2 phos inh	GALK inhibitor	Anesthetic bind	Six1-Eya2 blk	CtBP-E1A blk
CCOC(=O)c1[nH]c2cc(OC)c(OC)cc2c1NC(=O)C(C)N1CCN(Cc2ccccc2)CC1 (stereo not given)	?	-5.3%	1.8%	-20.3%	?	-65.4*
N#Cc1nc(COc2cccc(Cl)c2)oc1NCCc1ccccc1	nt	nt	nt	-1.0%	nt	nt
Cc1ccc(C)n1-c1ccc(N(C)C)cc1	15.8µM*	4.7%	-0.5%	?	?	-16.9
Cc1ccc(Oc2coc3cc(OC(=O)c4cccs4)ccc3c2=O)cc1	?	6.1%	-1.2%	-10.9%	-19.1	-5.2
O=c1c2ncn([C@@H]3O[C@@H]4COP(=O)(O)O[C@H]4[C@H]3O)c2nc2[nH]c(-c3ccccc3)cn12	nt	nt	nt	-10.2%	nt	nt
CC(C)CC(N)c1csc(Nc2cnccn2)n1 (stereo not given)	nt	nt	nt	nt	?	-75.1*
CCN1C/C(=C/c2sccc2C)c2nc3ccccc3c(C(=O)O)c2C1	-5.1%	7.6%	1.2%	3.8%	-3.3	nt
O=C(CCc1ccccc1)NCC(=O)N/N=C/c1ccc(O)cc1O	6.31µM*	10.9%	4.3%	-5.4%	-65.6*	nt
CCCN1C(=O)/C(=C2/C=Cc3ccccc3N2CC)SC1=S	3.2%	10.1%	6.5%	-12.6%	-76.4*	-75.6*
COc1cccc(C(=O)NC(=S)Nc2ccc(N3CCCC3)cc2)c1	-6.7%	16.9%	0.8%	?	-67.7*	?
Cc1ccc(OCC(=O)Nc2cccc(OCc3cc(=O)n4cccc(C)c4n3)c2)cc1C	nt	nt	nt	-12.5%	nt	nt
CCOc1cc(/C=N/Nc2nncc(-c3ccccc3)n2)ccc1O	-9.1%	-5.8%	-3.5%	-22.4%	-20.3	-25.3
COc1cccc(/C=C/C(=O)OCC(=O)c2c[nH]c3ccccc23)c1	nt	8.9%	nt	nt	-16.3	-78.5*
Cc1ccccc1C(=O)/C(C#N)=N/Nc1c(C)n(C)n(-c2ccccc2)c1=O	?	-6.6%	-1.7%	10.3%	-68.0*	-70.3*
O=C(NC(=S)NNC(=O)c1ccccc1O)c1cccc([N+](=O)[O-])c1	nt	2.1%	5.5%	-0.7%	-77.4*	-90.3*
O=c1c2ccccc2sn1-c1cc(S(=O)(=O)N2CCOCC2)ccc1N1CCOCC1	8.91µM*	-4.0%	5.3%	-1.0%	-4.4	7.4
C=C1C2CC[C@@]3(C)C(c4ccoc4)OC(=O)C[C@@]13OC1CC(OC(C)=O)C(C)(C)C(CC(=O)OC)[C@@]12C (stereo not given in full)	-6.5%	nt	nt	2.6%	nt	nt
Cc1ccc(N=Cc2cccc(O)c2O)c(C)c1	14.1µM*	-2.3%	-2.7%	?	nt	nt
CC(=O)c1ccc(Nc2nc(C(N)CC(C)C)cs2)cc1 (stereo not given)	nt	nt	nt	nt	-2.5	-1.1
Clc1cccc(C=NC=Nc2cccc(Cl)c2)c1	-4.4%	nt	nt	nt	nt	nt
Cn1cccc1C(=O)Nc1nc(-c2ccccn2)cs1	?	-8.1%	0.0%	-5.8%	-85.5*	-89.1*
CC(=NNC(=S)N(Cc1ccccn1)Cc1ccccn1)c1cnccn1	nt	nt	nt	nt	-90.2*	-3.1
COc1cccc(C=NNc2nnc(NN=Cc3cccc(OC)c3OC)c3ccccc23)c1OC	nt	nt	nt	nt	-78.4*	-86.4*
O=C(/C=C/c1ccc2c(c1)OCO2)c1cccs1	22.4µM*	nt	nt	nt	nt	nt
CCn1c(C)c(CS(=O)(=O)c2ccccc2)[nH]c1=O	28.2µM*	-16.3%	0.2%	6.3%	3.9	-7.8
SMILES	KDM4E inh	Eya2 phos inh	GALK inhibitor	Anesthetic bind	Six1-Eya2 blk	CtBP-E1A blk
NC(=O)c1ccc(NC(=O)COC(=O)CC2CC3CCC2C3)cc1 (stereo not given)	nt	-23.6%	nt	nt	-1.8	5.3
O=C(Nc1nc(-c2ccccn2)cs1)c1ncc(Cl)c(Cl)c1Cl	-3.4%	5.3%	0.0%	?	?	-74.5*
CC1CCCN(C(=O)COc2ccc(Nc3ccccc3)cc2)C1 (stereo not given)	-5.4%	4.0%	-2.4%	17.8µM*	-3.0	-6.8
Cc1c(C(=O)OCC(=O)N2CCC(C)CC2)oc2ccccc12	nt	-20.2%	nt	nt	3.4	2.6
CCCCc1nc2c(c3c1C[C@H](C)OC3)CN(C(=O)C1CCCCC1)CC2	5.4%[11.4 µM]	nt	nt	nt	nt	nt
CC1CCC2C(=O)OC(CN3C(=O)c4ccccc4C3=O)CN2C1c1ccc(Br)cc1 (stereo not given)	nt	nt	nt	-5.2%[15.3 µM]	nt	nt
COc1cccc2c(SCC(=O)N/N=C/c3ccc(O)c(O)c3)cc(C)nc12	15.8µM*	-10.7%	-2.7%	-13.0%	-71.3*	-74.3*
CSc1ccc(/C=C2/C(C)=C(CC(=O)O)c3cc(F)ccc32)cc1	nt	nt	nt	-18.3%	nt	nt
CCCCNc1nc(C)nc2c1nc(-c1ccccc1)n2CC(C)(C)CN(C)C	?	nt	nt	-10.5%	nt	nt
CC(C)C(=O)Nc1ccc(-c2nc3ccccc3c(=O)o2)cc1	-7.0%	5.3%	3.5%	0.2%	-76.0*	?
O=C(Oc1ccc(C(=S)N2CCOCC2)cc1)c1ccc([N+](=O)[O-])cc1	nt	0.6%	1.7%	-9.9%	-83.1*	nt
COc1ccccc1OCC(=O)Nn1c(=S)[nH]c2ncccc2c1=O	4.1%	0.1%	-0.4%	-2.1%	-1.1	-2.9
C[C@]12CCC3c4ccc(O)cc4CCC3C1CCC2=O (stereo not given in full)	-1.4%	nt	nt	nt	nt	nt
CCN1C(=O)/C(=C2\SC(=S)N(CC3CCCO3)C2=O)c2ccccc21 (stereo not given)	3.4%	-1.4%	6.0%	-11.2%	nt	nt
COc1cccc(CNC(=O)CSc2ccc(-c3ccccn3)nn2)c1	1.2%	-1.9%	7.0%	-10.0%	-65.2*	-74.2*
O=C(CN1CCCc2ccccc21)N/N=C/c1ccc(O)cc1O	25.1µM*	-10.2%	0.0%	1.2%	?	-27.0
CCCCC1=CC2=CC(=O)C(C)(OC(=O)CC)C(=O)C2=CN1c1ccccc1 (stereo not given)	25.1µM*!	-2.5%	-2.2%	-1.1%	-11.1	-9.2
COc1ccc(S(=O)(=O)N(C(=O)c2ccco2)c2cc3sc(=O)oc3c3ccccc23)cc1	12.6µM*	-4.3%	-0.2%	?	-27.1	-27.2
O=C(CNCC1CCCCC1)Nc1ccc(N2CCCCC2)cc1	28.2µM*	1.0%	8.8%	?	nt	nt
CC(=O)[C@@H]1CC[C@@H]2[C@@H]3C[C@H](C)C4=CC(=O)CC[C@@]4(C)[C@H]3[C@H](O)C[C@]21C	-1.2%[25.5 µM]	nt	nt	-11.3%[29.3 µM]	nt	nt

Assay outcomes (PubChem)
